This is a sample that favours compounds with a hit; in the whole collection about 2.5% have one here.
aSyn UTR inh: MLPCN primary screen, SNCA 5' untranslated region | alpha-synuclein 5'UTR reporter, inhibitor activity | inhibition, % (tested at 7.5 µM) | 0.82% of 300,000 active | AID 1813, 2009; in the data active means inhibition above about 60%; inconclusive means no clear call, values can overlap the other calls;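 further: H4 neuroglioblastoma cells stably carrying SNCA 5'UTR luciferase fusion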
ANO1 block: TMEM16A chloride channel inhibitors, primary screen, cell-based, HTS | AID 588511, 2011 | 1.2% of 310,000 active | HEK293 TMEM16A/YFP iodide influx fluorescence, ionomycin | normalized B-score (activity score, 25-100; higher = stronger inhibition) at 10 µM;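 active means ratio plate-corrected score three or more library SD toward inhibition, starting fluorescence score within five deviations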;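 further: score derived from kinetic fluorescence span divided by baseline fluorescence per well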
Target sequence (Q8BHY3 whole entry, looked up): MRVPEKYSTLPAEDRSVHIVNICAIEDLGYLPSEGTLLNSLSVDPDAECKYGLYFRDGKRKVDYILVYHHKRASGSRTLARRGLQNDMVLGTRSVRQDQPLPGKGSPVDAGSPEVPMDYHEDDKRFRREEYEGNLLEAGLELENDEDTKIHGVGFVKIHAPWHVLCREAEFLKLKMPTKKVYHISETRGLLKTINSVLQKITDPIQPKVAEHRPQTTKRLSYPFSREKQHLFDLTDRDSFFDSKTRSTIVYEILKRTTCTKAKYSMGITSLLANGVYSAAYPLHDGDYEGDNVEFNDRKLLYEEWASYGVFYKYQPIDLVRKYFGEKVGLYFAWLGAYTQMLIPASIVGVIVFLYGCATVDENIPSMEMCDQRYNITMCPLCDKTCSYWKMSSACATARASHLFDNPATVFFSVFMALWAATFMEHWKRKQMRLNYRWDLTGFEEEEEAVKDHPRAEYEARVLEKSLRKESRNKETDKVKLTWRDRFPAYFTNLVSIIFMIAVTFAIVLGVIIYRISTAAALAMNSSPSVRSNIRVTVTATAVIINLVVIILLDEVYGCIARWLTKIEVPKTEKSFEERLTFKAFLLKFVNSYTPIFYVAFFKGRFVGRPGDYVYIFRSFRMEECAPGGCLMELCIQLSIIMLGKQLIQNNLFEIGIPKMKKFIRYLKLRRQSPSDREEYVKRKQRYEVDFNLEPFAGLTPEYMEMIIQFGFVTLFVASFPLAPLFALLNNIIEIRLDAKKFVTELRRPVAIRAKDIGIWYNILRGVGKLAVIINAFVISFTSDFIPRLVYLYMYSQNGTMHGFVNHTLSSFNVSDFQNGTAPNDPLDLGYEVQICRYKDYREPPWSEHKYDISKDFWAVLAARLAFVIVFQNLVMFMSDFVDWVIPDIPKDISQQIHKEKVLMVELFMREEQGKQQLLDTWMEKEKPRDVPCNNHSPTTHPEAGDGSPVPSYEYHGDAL
Jurkat NFkB inh: inhibitors of induced NF-kB luciferase reporter, primary screen, TCR NF-kB activation inhibitor project, cell-based, luminescence, uHTS; Jurkat, PMA/ionomycin-induced NF-kB luciferase reporter; inhibition, % at 4 µM; 0.53% of 330,000 active; in the data active means inhibition above about 50%
697 NFkB inh: inhibitors of PMA/ionomycin-induced NF-kB reporter, 697 cells, primary screen, B-cell NF-kB inhibitor project, cell-based, luminescence, uHTS | 697 B-cell NF-kB luciferase reporter, 16 h | inhibition, % at 4 µM | 0.33% of 330,000 active | AID 435022, 2010; in the data active means inhibition above about 35%
KLF5 inhibitor: KLF5 expression inhibitors, primary screen, DLD-1 cells, luminescence; DLD-1 KLF5 promoter-luciferase reporter; inhibition, % at 5 µM; 0.23% of 290,000 active; AID 1700, 2009;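 active means inhibition above a per-plate limit of that plate's mean compound inhibition plus 3 SD, cut at about 60% in these data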;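 further: higher means less KLF5 promoter-driven luciferase light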
TMEM16A act: TMEM16A chloride channel activators or potentiators, primary screen, cell-based, HTS. HEK293 TMEM16A/YFP-H148Q/I152L, iodide quench fluorescence; stronger effect = lower value. B-score at 10 µM. 0.3% of 340,000 active;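 active means fluorescence-ratio B-score plate-corrected deviation score at least 3 library SD below zero, with starting fluorescence score within 5 deviations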;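 further: channel opened by trigger with iodide after compound preincubation; score built on the fluorescence ratio of max minus min over baseline; more negative score means more quench and so TMEM16A activation or potentiation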
KLF5 confirm: KLF5 expression inhibitors, confirmation, DLD-1 cells, luminescence; 79% of 610 active; DLD-1 KLF5 promoter firefly luciferase reporter; inhibition, % at 4 µM; shares compounds with KLF5 inhibitor;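 active means inhibition above a set limit taken from the earlier primary screen, cut at about 63% in these data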
IEC-6 tox trip: cytotoxicity in rat IEC-6 cells, cytotoxicity control for KLF5 inhibitor project, cell-based, luminescence, triplicate. shares compounds with KLF5 inhibitor. IEC-6 rat intestinal cells, viability luminescence. inhibition, % at 4 µM. 56% of 610 active. AID 1905, 2009; in the data active means inhibition above about 23%;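 further: cells exposed to compounds for 48 hours before viability read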
Each line names hits and unclear results; the compound was inactive in the other large screens (follow-up assays come after a bar, where shown).

CC(O)(CS(=O)(=O)Cc1ccc(Cl)cc1)C(=O)Nc1cccc(C(F)(F)F)c1 (stereo unspecified)	none
COc1ccccc1N(C)S(=O)(=O)c1ccc(C(=O)Nc2cccc(S(=O)(=O)N3CCOCC3)c2)cc1	none (no result: aSyn UTR inh, ANO1 block, Jurkat NFkB inh, 697 NFkB inh, KLF5 inhibitor)
COCCNc1nnc(SCC(=O)NC2CCCCC2)s1	none (no result: aSyn UTR inh, ANO1 block, Jurkat NFkB inh, 697 NFkB inh, KLF5 inhibitor)
CCOc1ccc(-c2cc(N3C(=O)Nc4ccccc4N3O)n[nH]2)cc1	KLF5 inhibitor 68.7 | KLF5 confirm inactive | IEC-6 tox trip inactive
O=c1c2ccc([N+](=O)[O-])cc2ncn1Cc1ccccc1C(F)(F)F	none
CC(C)[C@H](N)c1nnc(SCc2ccc(Cl)cc2)o1	none
Cc1ccc(OCC(=O)NCCNC(=O)c2ccncc2)cc1C	none
O=C(NC1=NCCS1)C1COc2ccccc2O1 (stereo unspecified)	aSyn UTR inh 98.2, KLF5 inhibitor 68.8 | KLF5 confirm 71.0 | IEC-6 tox trip inactive
Cc1ccc(-n2nnc(-c3nccs3)n2)cc1	aSyn UTR inh 95.4, KLF5 inhibitor 62.6 | KLF5 confirm 64.0 | IEC-6 tox trip inactive
C/C(=N\NC(=O)c1n[nH]c2c1CCC2)c1cccs1	aSyn UTR inh 107.2, KLF5 inhibitor 74.7 | KLF5 confirm 70.7 | IEC-6 tox trip inactive
Cc1ccc(S(=O)(=O)N(C)C)cc1NC(=O)C1CCCN(C(=O)c2ccc(Cl)cc2)C1 (stereo unspecified)	none (no result: KLF5 inhibitor)
COc1ccccc1NC(=O)Cc1nnc(SCC(=O)NC2CCCCC2)n1C	none
CSc1nnc(NC(=O)c2ccc3c(c2)OCO3)s1	aSyn UTR inh 81.4, KLF5 inhibitor 74.8 | KLF5 confirm inactive | IEC-6 tox trip inactive
O=C(NNc1ncc(C(F)(F)F)cc1Cl)c1c(Cl)cccc1Cl	KLF5 inhibitor 71.3 | KLF5 confirm inactive | IEC-6 tox trip inactive
Oc1[nH]c2ccc(Br)cc2c1N=NC(=S)N1CCOCC1	KLF5 inhibitor 75.4 | KLF5 confirm 85.2 | IEC-6 tox trip 56.3
CS(=O)(=O)c1cccc(-c2csc(N3CCC(C(N)=O)CC3)n2)c1	none (no result: aSyn UTR inh, ANO1 block, KLF5 inhibitor)
CCn1cc(S(=O)(=O)c2ccc(Cl)cc2)c(=O)c2cc(OC)ccc21	none
O=C(CSc1nnc2ccc(-c3ccncc3)nn12)c1cccs1	KLF5 inhibitor 62.6 | KLF5 confirm inactive | IEC-6 tox trip inactive
Oc1[nH]c2ccccc2c1N=NC(=S)N1CCOCC1	KLF5 inhibitor 67.6 | KLF5 confirm 88.8 | IEC-6 tox trip 48.3
O=C(COC(=O)c1c2c(nc3ccccc13)/C(=C/c1cccc([N+](=O)[O-])c1)CCC2)NC1CCS(=O)(=O)C1 (stereo unspecified)	none
COc1cc(-c2nnc3n2N=C(c2ccccc2)CS3)cc(OC)c1OC	aSyn UTR inh 62.8, KLF5 inhibitor 79.1 | KLF5 confirm 73.3 | IEC-6 tox trip 68.5
COc1cc(C(=O)N/N=C(\C)Cc2ccccc2)cc(OC)c1OC	KLF5 inhibitor 75.9 | KLF5 confirm inactive | IEC-6 tox trip inactive
CCC1(C)Cc2c(sc3nc(SC)[nH]c(=S)c23)CO1 (stereo unspecified)	none (no result: TMEM16A act)
O=C(NCc1ccccc1)c1cccc(COc2cccc(Cl)c2)c1	none
CN(C(=O)COC(=O)/C=C/c1cccc([N+](=O)[O-])c1)C1CCS(=O)(=O)C1 (stereo unspecified)	KLF5 inhibitor 83.2 | KLF5 confirm 97.4 | IEC-6 tox trip inactive
COc1ccccc1OCC(=O)N/N=C/c1c(O)ccc2ccccc12	aSyn UTR inh inconclusive, KLF5 inhibitor 67.4 | KLF5 confirm inactive | IEC-6 tox trip inactive
CC(C)Oc1ccc(C(=O)Nc2nc3ccccc3[nH]2)cc1	aSyn UTR inh 81.5, KLF5 inhibitor 87.0 | KLF5 confirm 77.5 | IEC-6 tox trip inactive
CC1(C)N=C(N)N=C(N)N1c1ccc(OCCCOc2ccccc2)c(Cl)c1	aSyn UTR inh 78.3, KLF5 inhibitor 76.9 (no result: Jurkat NFkB inh, 697 NFkB inh) | KLF5 confirm 72.7 | IEC-6 tox trip 65.6
O=C(NC(=S)Nc1ccc(N2CCCC2)cc1)c1ccc(F)cc1	none
COc1ccc2[nH]c(C(=O)Nc3ccc(C)c(F)c3)cc2c1	none
Cc1c(/C=N\NC(=O)C2COc3ccccc3O2)c2ccccc2n1C (stereo unspecified)	aSyn UTR inh 102.0, KLF5 inhibitor 74.3 (no result: Jurkat NFkB inh, 697 NFkB inh) | KLF5 confirm 82.3 | IEC-6 tox trip 75.5
O=C(NC(=O)c1ccccc1)Nc1ccccn1	aSyn UTR inh 64.3, KLF5 inhibitor 84.3 | KLF5 confirm 65.6 | IEC-6 tox trip 32.5
Cc1nc2c(o1)C(=O)c1ccccc1C2=Nc1ccccc1	none (no result: aSyn UTR inh, ANO1 block, Jurkat NFkB inh, 697 NFkB inh, KLF5 inhibitor)
COC(=O)C1CC23C=CCN4CCC5(c6ccccc6NC15C2C)C43 (stereo unspecified)	aSyn UTR inh 93.8, KLF5 inhibitor 61.9 | KLF5 confirm 78.6 | IEC-6 tox trip 59.2
O=C(Nc1ccc(S(=O)(=O)N2CCOCC2)cc1)c1ccc([N+](=O)[O-])o1	KLF5 inhibitor 99.2 | KLF5 confirm inactive | IEC-6 tox trip inactive
Oc1c(C(c2cccs2)N2CCN(c3ccccc3)CC2)ccc2cccnc12 (stereo unspecified)	KLF5 inhibitor 69.1 (no result: aSyn UTR inh, TMEM16A act) | KLF5 confirm inactive | IEC-6 tox trip inactive
CCc1ccc(C(=O)Nc2nc3ccccc3[nH]2)cc1	aSyn UTR inh 87.9, KLF5 inhibitor 84.3 | KLF5 confirm 71.9 | IEC-6 tox trip inactive
O=C(Nc1nc2ccccc2[nH]1)c1ccccc1F	aSyn UTR inh 108.4, KLF5 inhibitor 75.8 | KLF5 confirm 74.6 | IEC-6 tox trip 46.3
O=C(COC(=O)Cc1cccc(C(F)(F)F)c1)NC(=O)NC1CCCC1	none (no result: aSyn UTR inh, ANO1 block, KLF5 inhibitor)
Cn1nc(CC(=O)N2CCN(c3ccccc3)CC2)c2ccccc2c1=O	none
CC(C)c1nc(N2CCN(C(=O)c3ccco3)CC2)c(C#N)c2c1COC(C)(C)C2	none
Cc1ccccc1NC(=O)OCc1cccnc1Sc1ccc(Cl)cc1	none
CSc1ncccc1C(=O)Nc1cc(C)ccn1	none
O=Cc1ccc2ccc3cccnc3c2n1	KLF5 inhibitor 77.8 | KLF5 confirm inactive | IEC-6 tox trip inactive
COc1ccc(C)cc1S(=O)(=O)NC(C)C(=O)NC1CC1 (stereo unspecified)	none
CCOc1ccc(S(=O)(=O)Nc2cc(OC)ccc2OC)cc1	aSyn UTR inh 80.7, KLF5 inhibitor 72.7 | KLF5 confirm 82.5 | IEC-6 tox trip 59.4
COc1ccccc1NC(=O)NC1(C(=O)N2CCCCC2)CCCCC1	none
NNC(=O)c1[nH]c2ccccc2c1-c1ccccc1	aSyn UTR inh 95.7, KLF5 inhibitor 81.6 | KLF5 confirm inactive | IEC-6 tox trip inactive
